In PubChem BioAssay AID652233 (Johns Hopkins Ion Channel Center, 2013):
Screen size: about 2,300 compounds; fewer than 10 were called active. The list is a sample of the results. A number with no mark means an inactive call.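 The calls were made as follows: active = yellow fluorescent protein signal ratio exceeding the buffer control mean by over 5 SD of those controls; inactive = the rest.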

Experiment: nonspecific effects on YFP-HEK293 ionomycin response – cell-based, parental YFP-HEK293, YFP quench, counter-screen for TMEM16A inhibitor project (AID 652233);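 also: ratio is mean of duplicate wells from kinetic YFP trace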
Settings: parental YFP-HEK293, iodide YFP quench, at 10 µM
Compound `O=C(Nc1ccccc1)c1ccccc1NC(=O)C(F)(F)F` has a YFP ratio F(max-min)/F0 of -0.833. `Cn1c(CN2CCOCC2)nc2cc(NC(=O)c3ccc(Cl)cc3)ccc21` gave a YFP ratio F(max-min)/F0 of -0.87. With `Cc1ccc(C(=O)O)cc1-c1ccc(/C=C2\SC(=O)N(CC(=O)Nc3ccc4c(c3)OCO4)C2=O)o1` the YFP ratio F(max-min)/F0 was -1.05. `CCc1cc2c(N3CCN(c4nnc(CC)s4)CC3)ncnc2s1` showed a YFP ratio F(max-min)/F0 of -1.01. Work on `Cc1ccc(-c2csc(-c3c[nH]c4ccccc34)n2)cc1` yielded a YFP ratio F(max-min)/F0 of -0.919. Compound `CN(Cc1cccnc1)C(=O)c1cc(COc2ccc3ncccc3c2)on1` has a YFP ratio F(max-min)/F0 of -0.909. With `CCOC(=O)C1CCN(c2ncnc3c2oc2ccc(Br)cc23)CC1` the YFP ratio F(max-min)/F0 was -1.19. With `O=C1NC(=O)C2C1C(c1ccc([N+](=O)[O-])cc1)=NN2Cc1ccccc1` (stereo not drawn) the YFP ratio F(max-min)/F0 was -1.22. `Cc1ccc2c(c1)N(CC(=O)N1CCCc3ccccc31)C(=O)C(C)O2` (stereo not drawn) showed a YFP ratio F(max-min)/F0 of -1.08. `O=S1(=O)CCN(Cc2ccccc2Cl)CC1` showed a YFP ratio F(max-min)/F0 of -0.979. `N#Cc1nc(N)nc(N(c2ccccc2)c2ccccc2)n1` showed a YFP ratio F(max-min)/F0 of -1.24. Work on `CCCOc1ccc(Cc2c(Cl)nc(SC)nc2NC)cc1` yielded a YFP ratio F(max-min)/F0 of -1.09. Work on `Cc1ccc(NC(=O)CN(C)CC(=O)Nc2cccc(F)c2)cc1[N+](=O)[O-]` yielded a YFP ratio F(max-min)/F0 of -0.913. For `CCN(CC)S(=O)(=O)c1ccc(N(C)Cc2ccc(C(F)(F)F)cc2)nc1`, the YFP ratio F(max-min)/F0 was -1.04. For `CC1CCN(C(=O)c2ccc(CSc3ccc(Cl)cc3)cc2)CC1`, the YFP ratio F(max-min)/F0 was -0.991. `COc1ccc(-n2c(C)cc(C(=O)CSc3nnc(-c4cccs4)o3)c2C)cc1` showed a YFP ratio F(max-min)/F0 of -1.16. Compound `CCn1nccc1C(=O)Nc1ccc(S(=O)(=O)NC23CC4CC(CC(C4)C2)C3)cc1` has a YFP ratio F(max-min)/F0 of -1.03. `O=C(CN1CCN(C(=S)NC2CCCC2)CC1)Nc1ccc(Oc2ccccc2)cc1` gave a YFP ratio F(max-min)/F0 of -1.09. In the case of `Cc1ccc(N)cc1-n1c(C)ccc1C`, the YFP ratio F(max-min)/F0 is reported as -1.02. With `CN(C)c1cc[n+](Cc2ccccc2)cc1` the YFP ratio F(max-min)/F0 was -1.12. In the case of `Cn1c(CCN2CCCCCC2)nc2cc(NC(=O)Nc3ccccc3)ccc21`, the YFP ratio F(max-min)/F0 is reported as -1.1. For `COc1cc(CC(=O)Nc2nc(-c3ccc(F)c(F)c3)cs2)cc(OC)c1OC`, the YFP ratio F(max-min)/F0 was -1.01. `S=C(NCC1CCCO1)N1CCN(c2ccc(Cl)c(Cl)c2)CC1` (stereo not drawn) gave a YFP ratio F(max-min)/F0 of -0.789. With `O=c1cc(C(F)(F)F)[nH]c(=O)n1C1CCCCC1` the YFP ratio F(max-min)/F0 was -1.23. For `CCCc1cc(=S)n2c([nH]c3ccccc32)c1C#N`, the YFP ratio F(max-min)/F0 was -0.888. Work on `Cc1ccc(NC(=O)C(C)c2cccc(C(=O)c3ccccc3)c2)cc1` (stereo not drawn) yielded a YFP ratio F(max-min)/F0 of -1.26. In the case of `Cc1nc(CNS(=O)(=O)c2ccc(Oc3ccccc3)cc2)cs1`, the YFP ratio F(max-min)/F0 is reported as -1.1. Compound `C=CCSc1nsc(NC(=O)Nc2cccc(C(C)=O)c2)n1` has a YFP ratio F(max-min)/F0 of -1.12. With `O=C(O)c1ccc(NC(=O)C2CCCCC2)cc1` the YFP ratio F(max-min)/F0 was -1.22. Compound `Fc1ccc2[nH]c3c(N4CCSCC4)ncnc3c2c1` has a YFP ratio F(max-min)/F0 of -1.05. Compound `CCCC(=O)Nc1ccccc1N1CCN(C(=O)c2ccccc2)CC1` has a YFP ratio F(max-min)/F0 of -1.02. `COc1ccc(-c2nc(CCNC(=O)c3ccc(Br)o3)cs2)cc1` gave a YFP ratio F(max-min)/F0 of -1.06. In the case of `COc1ccc(NC(=O)C2=CC(c3ccc(OC)c(OC)c3)=NS(=O)(=O)N2C)cc1`, the YFP ratio F(max-min)/F0 is reported as -1.13. Compound `Cc1[nH]n(-c2cccc(Cl)c2)c(=O)c1-c1ccc(Cl)cc1` has a YFP ratio F(max-min)/F0 of -0.864. For `CCOC(=O)C1=C(CN2CCc3ccccc32)NC(=O)NC1c1cccc([N+](=O)[O-])c1` (stereo not drawn), the YFP ratio F(max-min)/F0 was -1.14. `Cc1ccc(C)c(N2CCN(C(=O)CCCCn3c(=O)[nH]c4ccccc4c3=O)CC2)c1` gave a YFP ratio F(max-min)/F0 of -1. `CSc1nnc2c(n1)OC(c1ccsc1)N(C(C)=O)c1ccccc1-2` (stereo not drawn) showed a YFP ratio F(max-min)/F0 of -1.24. `CC(=O)c1cc(CN2CCC(C(=O)Nc3cccc(-c4cscn4)c3)CC2)cs1` gave a YFP ratio F(max-min)/F0 of -0.907. Compound `Cc1cccc(-n2c(SCC(N)=O)nc3c(c2=O)C2(CCCCC2)Cc2ccccc2-3)c1` has a YFP ratio F(max-min)/F0 of -0.969. `COc1ccc(C(=O)NC2CCCc3c2cnn3-c2cccc(C)c2C)c(OC)n1` (stereo not drawn) gave a YFP ratio F(max-min)/F0 of -0.94. `CCOC(=O)C(Sc1ncc(C#N)c(N)n1)C(C)C` (stereo not drawn) gave a YFP ratio F(max-min)/F0 of -1.02. `O=C(NCCc1ccc2c(c1)OCCO2)c1cc2ccccc2o1` showed a YFP ratio F(max-min)/F0 of -0.931. In the case of `COc1ccc(Cl)cc1NC(=O)CCS(=O)(=O)c1cc2c(cc1C)NC(=O)CO2`, the YFP ratio F(max-min)/F0 is reported as -0.855.
